# Screening data (PubChem BioAssay)
# Compounds with a hit are over-represented: about 19% of the library has one in this group of screens.
# TGFb SMAD3 inh – TGF-b pathway inhibition | HepG2 CAGA-GFP TGF-b/SMAD3 reporter, GFP fluorescence, 18 h; TGF-beta stimulated, 500 pg/mL final | Potency, µM (top dose mostly 46.1 µM), for inactives: top-dose activity, negative = inhibition, actives largely listed as inhibitors | 410,000 tested, 1.2% active; note: potency is the fitted concentration of half-maximal effect; % is set by controls: 0 for no effect and ±100 for the full control effect; nearly all actives have a fitted effect of over 65% in size
#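 Smad-responsive CAGA-GFP expression was quantified in HEPG2 cells exposed to compounds and 500 pg/mL final TGF-beta for 18 h at 37 degrees C; unstimulated wells defined full inhibition.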
# DT40 TDP1 no CPT – qHTS for Inhibitors of human tyrosyl-DNA phosphodiesterase 1 (TDP1): qHTS in cells in absence of CPT; DT40 Tdp1-/- hTDP1 cells, no CPT, ATP luminescence, 48 h; Potency, µM (titrated, usually from 46.2 µM), for the others: top-dose activity change, negative = growth inhibition, hits mostly inhibitors; 420,000 tested, 15% active; note: potency is the fitted concentration of half-maximal effect; % is set by controls: 0 for no effect and ±100 for the full control effect; nearly all actives have a fitted effect of over 55% in size
#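 Readout: luminescence from CellTiter-Glo after 30 min in the dark at RT. Cells: DT40 Tdp1-/- with stable hTDP1, 400/well. Exposure: compounds alone, ≥48 hr, 37 °C.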
# IL1B secr inh – inflammasome signaling inhibition, IL-1 beta readout; THP-1 LPS/ATP IL-1B secretion, AlphaLISA, 16 h; stronger effect = lower value; activity change, % at 57.5 µM; 360,000 tested, 4.7% active; AID 743279; in the data active = activity change below about -50%; inconclusive = mostly about -30% to -49%; note: % is set by controls: 0 for no effect and ±100 for the full control effect
#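 THP-1 cells pretreated 1 hr with compounds (up to 57.5 uM final), then stimulated with LPS (250 ng/mL final) plus ATP (1.25 mM final); secreted IL-1B measured by AlphaLISA after 16 hr, decreased signal indicating inhibition.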
# HepG2 tox – kills HepG2 cells in TGF-b inhibitor counter-screen; HepG2 CAGA-GFP viability, ATP luminescence, 18 h; Potency, µM (highest dose often 46.1 µM), without a hit: top-dose activity change, negative = cytotoxicity, most hits filed as cytotoxic; 410,000 tested, 0.76% active; note: potency is the fitted concentration of half-maximal effect
#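 CellTiter-Glo luminescence gave cytotoxicity after 18 hours at 37 degrees C. The cells were HepG2 CAGA-GFP in 1% FBS DMEM, stimulated with 500 pg/mL TGF-beta after compound addition. %Activity was normalised to no-cell wells (complete cell-killing) and DMSO (no toxicity), and curves were fitted and classified.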
# S-ASM inh – blocks human secretory acid sphingomyelinase. 340,000 tested, 0.006% active. placental ASM, HMU-PC fluorogenic substrate, 60 min. Potency, µM (highest dose often 57.5 µM), for the others: at the highest dose activity change, negative = inhibition, most hits filed as inhibitors. AID 504937; note: potency is the fitted concentration of half-maximal effect
# Target sequence (P17405 47-631 limits assumed): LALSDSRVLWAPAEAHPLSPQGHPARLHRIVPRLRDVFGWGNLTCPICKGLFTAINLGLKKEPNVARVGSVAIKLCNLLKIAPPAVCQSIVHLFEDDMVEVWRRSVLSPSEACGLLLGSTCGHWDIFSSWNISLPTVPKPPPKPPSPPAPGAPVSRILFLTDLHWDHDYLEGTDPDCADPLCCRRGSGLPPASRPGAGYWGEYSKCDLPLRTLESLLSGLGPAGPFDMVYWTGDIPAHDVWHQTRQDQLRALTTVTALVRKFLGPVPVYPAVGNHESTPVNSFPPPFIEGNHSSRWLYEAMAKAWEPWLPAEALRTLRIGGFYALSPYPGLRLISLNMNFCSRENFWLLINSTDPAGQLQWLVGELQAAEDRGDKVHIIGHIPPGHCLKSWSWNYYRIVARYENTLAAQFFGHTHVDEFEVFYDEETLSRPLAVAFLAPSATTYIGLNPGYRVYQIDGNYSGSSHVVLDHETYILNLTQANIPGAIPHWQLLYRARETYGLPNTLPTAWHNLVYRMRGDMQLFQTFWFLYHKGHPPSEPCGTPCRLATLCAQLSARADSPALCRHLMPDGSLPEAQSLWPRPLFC
#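 Fluorescence read-out (Ex 386 nm, Em 447 nm) after stopping the reaction at pH 10. Enzyme: ASM from human placenta; substrate HMU-PC0, 9 uM final; 60 min, 37 °C. Compound preincubation 10 min, ambient temperature.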
# TDP1 cell CPT – DT40-hTDP1 cell growth loss with CPT; chicken DT40 Tdp1-/-;hTDP1 cells + 20 nM CPT, ATP luminescence, 48 h; Potency, µM (top dose mostly 46.2 µM), for the others: top-dose activity change, negative = growth inhibition, most hits filed as inhibitors; 420,000 tested, 12% active; AID 686979; note: potency is the fitted concentration of half-maximal effect; % is set by controls: 0 for no effect and ±100 for the full control effect; nearly all actives have a fitted effect of over 55% in size
#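 Chicken DT40 Tdp1-/- cells complemented with human TDP1, 400 cells/well, exposed to compounds plus 20 nM camptothecin for at least 48 h at 37 C; viability read as ATP content by CellTiter-Glo luminescence.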
# * hit, by the source's call; ? = inconclusive; . = no result shown. Unless noted, calls come from the whole dose curve; as a rule, active = well fitted curve in the direction sought with a large enough effect; inconclusive = small, poorly fitted or top-dose-only effect, or another doubt; inactive = no such curve, though single readings can be large; an effect the other way counts as inactive or inconclusive.
SMILES,TGFb SMAD3 inh,DT40 TDP1 no CPT,IL1B secr inh,HepG2 tox,S-ASM inh,TDP1 cell CPT
COC(=O)c1ccc2nc(C3CCCCC3)c(Cc3ccc(C)cc3)n2c1,?,23.1µM*,6.3,-24.6%,.,25.9µM*
Cn1ccc2c(OCC(=O)Nc3ccc([N+](=O)[O-])cc3)cccc2c1=O,2.9%,?,.,-32.2%,.,-29.2%
COC(=O)c1c[nH]c2c1-c1cc(C(=O)OCc3ccccc3)n(S(=O)(=O)c3ccc(C)cc3)c1C(=O)C2=O,0.447µM*,0.581µM*,-17.3,0.562µM*,-9.1%,0.581µM*
Cn1cc(CN2CCN(Cc3ccccc3)CC2)c(-c2cccc(Cl)c2)n1,?,?,-10.4,-28.2%,6.0%,?
CN1C(=O)[C@H]2[C@@H](C3CC3)N3C(=O)CN(Cc4ccc(-c5ccccc5)cc4)C(=O)[C@@]3(C)[C@H]2C1=O,-7.7%,-23.4%,-2.5,-15.3%,3.6%,-24.7%
O=C(CSc1nnc(-c2cnccn2)n1Cc1ccco1)c1ccc(Cl)cc1,-0.1%,?,-7.0,0.2%,-0.9%,23.1µM*
O=C(COC(=O)/C=C/c1ccc(S(=O)(=O)N2CCOCC2)cc1)NCc1ccc(Cl)cc1,2.8%,25.9µM*,4.1,-0.4%,-1.0%,?
COc1ccc(NC(=O)C2CC(=O)n3ncnc3N2)cc1 (configuration not stated),-6.2%,-6.2%,14.2,-18.0%,0.3%,-1.2%
CN1CCN(c2ccc(-c3nc(-c4ccccc4)no3)cc2[N+](=O)[O-])CC1,3.3%,14.6µM*,.,-13.0%,.,?
Cc1ccc2cc(CN(Cc3ccco3)C(=O)c3cccs3)c(=O)[nH]c2c1,0.0%,3.66µM*,30.1,3.7%,-4.8%,2.91µM*
COc1ccc(OC)c(S(=O)(=O)N2CCN(CC(O)COc3ccc(C#N)cc3)CC2)c1 (configuration not stated),?,23.1µM*,0.3,-28.2%,-1.6%,?
Cc1nn(-c2cc(C)c3ccccc3n2)c2c1C1C(C2)C1(C)C (configuration not stated),-7.7%,?,26.2,-3.0%,-8.2%,18.4µM*
COc1ccccc1NC(=O)Cn1c(=O)oc2ccccc21,-1.3%,2.91µM*,-2.4,0.5%,-2.4%,2.91µM*
COC(=O)[C@]1(C)N[C@H](c2ccc(-c3ccc(Cl)c(Cl)c3)c(OC)c2)[C@@H]2C(=O)N(C)C(=O)[C@@H]21,?,7.31µM*,-12.5,-22.5%,-19.2%,9.2µM*
S=C(NCCCc1cnc[nH]1)NCCCN(Cc1ccc(Cl)cc1)c1cc(-c2ccccc2)ccn1,?,?,.,-93.7%,.,?
Cc1cnc(NC(=O)Nc2ccc(OCc3ccccc3)cc2)c(Br)c1,0.7%,16.4µM*,-5.3,-12.5%,-5.0%,?
Cc1cc(C(=O)N/N=C/c2cc(Cl)cc([N+](=O)[O-])c2O)n[nH]1,-11.7%,-8.8%,18.2,1.8%,-0.8%,14.2%
Cc1ccc(C(=O)c2cc3c(cc2[N+](=O)[O-])OCCO3)cc1,6.9%,?,?,3.6%,4.2%,2.4%
CCOc1ccccc1C(=O)NC(C)CCc1ccccc1 (configuration not stated),-7.1%,16.4µM*,13.1,-1.4%,1.4%,?
Cc1ccc(CNC(=O)c2nc(S(=O)(=O)Cc3ccc(C)cc3)ncc2Cl)cc1,?,3.26µM*,.,-50.2%,.,5.8µM*
O=C(CSc1nc2c(c(=O)[nH]1)CCC2)Nc1ccccc1F,-4.2%,-11.5%,.,1.7%,.,-11.9%
CCC(C(=O)Nc1cc(F)ccc1F)n1nc(C)c2c(C)n(-c3ccc(C)cc3)nc2c1=O (configuration not stated),?,16.4µM*,-9.2,-12.6%,-8.1%,14.6µM*
O=C(NCc1ccco1)c1c(Cl)cccc1Cl,-4.0%,-9.1%,-19.3,8.1%,.,-4.2%
CC(C)(C)c1ccc(O)c(N=Cc2cc3c(cc2[N+](=O)[O-])OCO3)c1,5.6%,16.4µM*,48.8,-13.5%,-2.6%,?
COc1ccccc1CNC(=O)c1ccc2c(c1)CCN2S(=O)(=O)c1ccccc1,-2.3%,8.2µM*,.,6.2%,.,?
COc1ccc(N2CCN(c3c(S(=O)(=O)c4ccccc4)cnc4ccc(OC)cc34)CC2)cc1,0.0%,18.4µM*,-9.5,1.8%,-16.5%,23.1µM*
